KB-V1 cytotox: KB-V1 MDR subline cytotoxicity; 400,000 compounds, 3.4% hits; Potency, µM (top dose mostly 46.1 µM), actives largely listed as cytotoxic; AID 1347076; KB-V1 MDR cells viability, CellTiter-Glo, 72 h; further: on the % scale 0 is the no-effect control and ±100 the full control effect; nearly all actives have a fitted effect of over 60% in size
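Following 72 h at 37 degrees C with compound, KB-V1 cell viability was read by CellTiter-Glo luminescence, medium being phenol-red-free DMEM plus 10% FBS; concentration-response parameters came from normalized, curve-fitted qHTS data.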
ATXN2 expr inh: ATXN2 expression inhibition | Potency, µM (titrated, usually from 57 µM), inactives show at the top dose activity change, negative = inhibition, usual class: inhibitors | HEK-293 ATXN2-luciferase reporter, luminescence, 24 h | 360,000 compounds, 0.72% hits; further: on the % scale 0 is the no-effect control and ±100 the full control effect; nearly all actives have a fitted effect of over 55% in size
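qHTS (up to 57 uM final) was run with 24 h compound exposure of reporter cells at 37 °C. Each well was multiplexed: SteadyGlo luminescence measured ATXN2-luciferase expression after a fluorogenic Gly-Phe-AFC viability readout (25 uM final).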
S2 tox: cell viability loss in ATXN counter-screen. S2 cells (HEK-293 line with an ATXN2-luciferase reporter) viability, CellTiter-Fluor protease fluorescence, 24 h. Potency, µM (highest dose often 56.7 µM), actives largely listed as cytotoxic. 400,000 compounds, 0.49% hits. AID 651635; further: nearly all actives have a fitted effect of over 40% in size
HT1080-NT tox: kills 2HG-producing HT-1080-NT fibrosarcoma cells; HT-1080-NT fibrosarcoma viability, CellTiter-Glo ATP luminescence, 48 h; Potency, µM (highest dose often 46.1 µM), inactives show top-dose activity, negative = less viability, usual class: cytotoxic; 360,000 compounds, 1.6% hits; AID 686970;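 further: NT is the 2HG producing partner of a matched IDH1 knockdown line; 0% = DMSO-treated cells and -100% = media-only wells without cells; nearly all actives have a fitted effect of over 55% in size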
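Viability by CellTiter-Glo luminescence after 48 h compound exposure at 37C of HT-1080-NT cells (750/well, RPMI, 5% FBS). % activity scaled between DMSO wells and medium-only wells, then curve-fitted and categorized by curve class.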
HT1080 IDH1KD tx: toxicity to HT-1080 IDH1 knockdown cells (counter line); HT-1080 IDH1 knockdown viability, ATP luminescence, 48 h; Potency, µM (titrated, usually from 46.1 µM), inactives show at the highest dose activity, negative = toxicity, hits mostly cytotoxic; 360,000 compounds, 2% hits; AID 686971;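 further: 0% = DMSO wells and -100% = cell-free medium wells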
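Cytotoxicity counter-line: IDH1KD HT-1080, 48 h, CellTiter-Glo. Curves classed by r2, magnitude and activity.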
KB-3-1 cytotox: kills parental KB-3-1 adenocarcinoma cells. 400,000 compounds, 1.4% hits. KB-3-1 viability, CellTiter-Glo ATP luminescence, 72 h. Potency, µM (series often up to 46.1 µM), actives largely listed as cytotoxic; further: on the % scale 0 is the no-effect control and ±100 the full control effect; nearly all actives have a fitted effect of over 60% in size
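72 h, 37 °C compound treatment of KB-3-1 parental cells; CellTiter-Glo added, 10 min, luminescence read. Data corrected against DMSO-only plates and normalized before curve fitting.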
The depositor's hits bear a star; i = inactive; ? = inconclusive; · = not tested or not shown; [ ] = dose if it differs, or a comment. The list is not random: actives were taken first. Their share in the collection is about 6.2%. The call rests on the fitted dose curve; in most records, active means well fitted curve in the direction sought with a large enough effect; inconclusive means small, poorly fitted or top-dose-only effect, or another doubt; inactive means no such curve, though single readings can be large; an effect the other way counts as inactive or inconclusive. Potency means the concentration at half of the fitted maximal effect.

SMILES | KB-V1 cytotox | ATXN2 expr inh | S2 tox | HT1080-NT tox | HT1080 IDH1KD tx | KB-3-1 cytotox
COc1ccc(NC(=O)c2cc(=O)c3cc(C)cc(C)c3o2)cc1 | i | 1.6% | i | · | · | i
Cc1ccc(CNC(=O)C2CCN(S(=O)(=O)Cc3ccccc3)CC2)cc1 | i | 2.2% | i | · | · | i
O=C(CSc1nc(C2CC2)nc2ccccc12)Nc1ccccc1 | i | 3.8% | i | -13.5% | 1.3% | i
CC12CCC(=O)N1C(C(=O)N1CCN(c3ccc([N+](=O)[O-])cc3)CC1)CS2 (centres undefined) | 18.4µM* | 7.2% | ? | 13.8% | ? | i
COC(=O)c1cccc(S(=O)(=O)N2CCCC2)c1 | i | 0.4% | i | 20.8% | 15.5% | i
CCOC(=O)c1c(C)[nH]c(C)c1S(=O)(=O)N(C)CC(=O)Nc1cccc(Cl)c1C | i | 1.9% | i | · | · | i
N#CC1(c2ccc(NC(=O)c3ccccc3F)cc2)CCCC1 | 23.1µM* | 70.9% | i | -7.4% | -6.4% | ?
CC1(C)OC2C(CO)OC(n3cnc4c(=S)nc[nH]c43)C2O1 (centres undefined) | ? | -6.4% | i | -24.8% | -24.6% | ?
CCOCc1c(C(=O)Nc2ccc3nc(N4CCOCC4)sc3c2)oc2ccccc12 | 20.6µM* | -23.0% | i | -2.2% | -9.5% | ?
CCOc1cc(OCC)cc(C(=O)Nc2cccc(-c3nc4ccccc4[nH]3)c2)c1 | ? | -35.2% | ? | · | · | i
COc1ccc(-c2[nH]c(-c3ccc(C)cc3)nc2SCC(=O)Nc2nccs2)cc1 | 23.1µM* | 2.7% | i | ? | ? | ?
C[C@H]1CN([C@@H](C)CO)C(=O)CCCn2nncc2CO[C@H]1CN(C)S(=O)(=O)c1ccc(F)cc1 | i | 11.0% | i | 2.8% | 1.8% | i
O=C(CN1C(=O)c2ccccc2S1(=O)=O)c1ccccc1F | ? | 7.94µM* | i | 8.0% | 9.0% | i
O=c1c2ccccc2nc(-c2ccccc2)n1Cc1ccco1 | 11.6µM* | 1.6% | i | 8.0% | 18.2% | i
O=C(CSc1nc(C2CC2)nc2ccccc12)N1c2ccccc2Sc2ccc(C(F)(F)F)cc21 | 18.4µM* | -10.6% | i | -3.4% | -9.8% | ?
C[C@]12CC[C@@H]3c4ccc(O)cc4C[C@@H](CCCCCCCCCS(=O)CCCC(F)(F)C(F)(F)F)[C@H]3[C@H]1CC[C@H]2O (some centres undefined) | · | -7.3% | · | · | · | ·
COc1ccc(NC(=O)Cc2coc3cc(C)ccc23)cc1S(=O)(=O)N1CCOCC1 | 18.4µM* | 16.9% | i | 1.8% | 8.3% | i
CCCCOc1ccc(C(=O)NCC(=O)NCC(c2ccco2)N2CCCCC2)cc1 (centres undefined) | i | -10.6% | i | -9.5% | -5.3% | i
c1ccc(-c2nc(NCC3CC3)nc3ccsc23)cc1 | i | 6.8% | i | 13.2% | 3.7% | i
COc1ccccc1S(=O)(=O)Cc1ccc(C(=O)N2CCN(c3cccc(Cl)c3)CC2)o1 | 16.4µM* | ? | ? | ? | 20.6µM* | 6.51µM*
COc1ccc(NC(=O)c2nnn(Cc3nc(-c4cc(Br)ccc4OC)oc3C)c2C)cc1 | ? | -1.5% | i | · | · | i
COCc1ccc(CN2CCC(C(=O)Nc3cccc(-c4cscn4)c3)CC2)o1 | i | 4.1% | i | 3.2% | -0.5% | i
CNCCCOc1ccc(Cl)cc1C(C)(C)C | ? | ? | ? | ? | 23.1µM* | ?
Cc1ccc(C)c(CN2C(=O)CSc3ccc(C(=O)NCCc4ccc(Cl)cc4)cc32)c1 | i | 9.1% | ? | · | · | i
COc1cc2nc3n(c(=O)c2cc1OC)-c1cc2ccccc2cc1C(=O)NC3Cc1ccccc1 (centres undefined) | i | -3.9% | ? | -18.6% | -22.9% | i
SMILES | KB-V1 cytotox | ATXN2 expr inh | S2 tox | HT1080-NT tox | HT1080 IDH1KD tx | KB-3-1 cytotox
COc1ccccc1C(=O)Nc1nc2ccccc2[nH]1 | 4.11µM* | 0.316µM* | i | 1.46µM* | 1.3µM* | 2.31µM*
CCOC(=O)C(=O)NNc1ccc(Cl)cc1 | i | -29.0% | i | 3.66µM* | 4.11µM* | i
CC(=O)C1=C(O)CC(c2ccccc2)CC1=NCCc1c(C)[nH]c2ccc(C)cc12 (centres undefined) | i | -23.5% | i | -2.7% | -1.7% | i
O=C(CC(=O)c1ccccc1)CS(=O)(=O)c1ccccc1 | 11.6µM* | 5.1% | ? | 4.1% | -18.4% | i
O=C(NC(=S)N1CCN(c2nc(-c3ccccc3)cs2)CC1)c1cccnc1 | 20.6µM* | -10.3% | i | -6.8% | -4.9% | i
COc1ccc(-c2nc3ccc(NC(C)=O)cc3c(=O)n2Cc2ccccc2)cc1COc1ccc(NC(C)=O)cc1 | · | · | · | 4.4% | 0.4% | ·
CCOC(=O)CN(C(=O)CN1CCC(n2nnc3cc(C)ccc32)CC1)c1ccccc1 | i | -3.9% | i | -14.0% | -15.7% | i
Cc1ccc(NC(=O)C(=O)NCC(c2ccc3c(c2)OCO3)N2CCOCC2)cc1C (centres undefined) | i | 10.3% | i | · | · | i
S=C(NCCCN1CCOCC1)N1CCN(c2nc(-c3ccc(Cl)cc3)cs2)CC1 | i | 3.16µM* | · | ? | ? | ?
O=C(NCC1CCCN1S(=O)(=O)c1cccs1)C(=O)Nc1cccc(F)c1 (centres undefined) | i | 11.5% | i | 1.4% | -1.2% | i
CN(C)c1ccc(-c2[nH][nH]c(=O)c2NC(=O)c2ccccn2)cc1 | i | ? | · | ? | 20.6µM* | i
CN(CC(=O)Nc1cccc(F)c1)C(=O)c1ccc(NC2CC2)c([N+](=O)[O-])c1 | i | -7.1% | ? | 0.1% | -9.9% | i
O=C(N/N=C/c1ccccn1)c1cc(-c2ccc3ccccc3c2)n[nH]1 | i | ? | ? | ? | 16.4µM* | i
O=C(Nc1ccc(NC(=O)c2ccco2)cc1)c1ccc2c(c1)OCCO2 | i | 15.8µM* | ? | -14.0% | -9.9% | i
Cc1ccc2nc(Cl)c3cc(C(=O)NCCCN4CCCC4)sc3c2c1 | i | -19.9% | ? | 18.4µM* | ? | ?
C=CCn1c(NCCc2ccccc2)nc2c1c(=O)n(C)c(=O)n2C | 9.2µM* | ? | i | -15.3% | ? | ?
CC(C)CCNC(=O)CN1C(=O)COc2ccc(S(=O)(=O)N3CCOCC3)cc21 | i | -4.8% | i | · | · | i
CC(Oc1ccc(F)cc1)C(=O)N1CCC(c2nc3ccccc3s2)CC1 (centres undefined) | 8.2µM* | ? | ? | · | · | i

Compound activity from PubChem BioAssay.
